ELG1 genotoxic: qHTS screen for small molecules that induce genotoxicity in human embryonic kidney (HEK293T) cells expressing luciferase-tagged ELG1. HEK293T ELG1-luciferase reporter, luminescence, 16 h. Potency, µM (titrated, usually from 46 µM), actives largely listed as activators. 330,000 compounds, 1.3% hits. AID 504466, 2011; further: nearly all actives have a fitted effect of over 60% in size
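Reporter readout depends on ELG1 protein level, which increases with genetic stress. After 16 hr compound exposure at 37 °C, luciferase activity was quantified using ONE-Glo.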
p53 reactivation: qHTS assay for re-activators of p53 using a Luc reporter; 320,000 compounds, 0.063% hits; Potency, µM (series often up to 92.2 µM), actives largely listed as activators; H1299 p53-A138V BP100-luciferase reporter, luminescence, 24 h; further: nearly all actives have a fitted effect of over 45% in size
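p53-null H1299 cells stably carrying temperature-sensitive p53-A138V and a BP100-luciferase reporter were pinned with compounds (4-point, 1:5 series) and held 24 hrs at 37 deg C. Luminescence was read 10 min after detection reagent.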
AT treatment: qHTS Assay for Identifying a Potential Treatment of Ataxia-Telangiectasia; F2112 A-T fibroblasts, KAP-1 phosphorylation AlphaLISA; neocarzinostatin DNA damage 30 min before lysis; Potency, µM (series often up to 57.5 µM), most hits filed as activators; 320,000 compounds, 0.19% hits; AID 485349, 2010; further: nearly all actives have a fitted effect of over 45% in size
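hTERT-immortalized A-T patient fibroblasts (F2112), 500 cells/well in OPTI-MEM, 1% FBS, got compounds for 60 min, then NCS for 30 min at 37C. Lysates were then assayed for phospho-KAP-1 by AlphaLISA (anti-pKAP1 donor, anti-KAP1 acceptor beads), 6 hr at 25C.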
MCF10A rereplic: A quantitative high throughput screen for small molecules that induce DNA re-replication in MCF 10a normal breast cells. MCF 10A DNA re-replication, Hoechst nuclear intensity, 48 h. Potency, µM (highest dose often 46.1 µM), usual class: activators. 350,000 compounds, 2.9% hits; further: nearly all actives have a fitted effect of over 50% in size
ELG1 DNA repair: qHTS screen for small molecules that inhibit ELG1-dependent DNA repair in human embryonic kidney (HEK293T) cells expressing luciferase-tagged ELG1; 330,000 compounds, 2.3% hits; HEK293T ELG1-luciferase reporter, luminescence, 16 h; DNA damage induced by 5-fluorouridine; AID 504467, 2011; Potency, µM (doses to about 46.1 µM), most hits filed as inhibitors; further: nearly all actives have a fitted effect of over 55% in size
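5-Fluorouridine DNA damage + compound/DMSO, 2,000 cells/well, 16 h, 37 °C/5% CO2. ONE-Glo, 30 min RT, luminescence. Readout = decrease in reporter signal.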
SW480 rereplic: A quantitative high throughput screen for small molecules that induce DNA re-replication in SW480 colon adenocarcinoma cells; SW480 DNA re-replication, Hoechst DNA content imaging, 48 h; Potency, µM (doses to about 46.1 µM), usual class: activators; 340,000 compounds, 1.8% hits; AID 624297, 2012; further: nearly all actives have a fitted effect of over 55% in size
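Image-based read-out: total Hoechst fluorescence of nuclei (405 nm excitation, 500-530 nm emission), with hits raising the fraction of high-intensity nuclei. SW480 colon cells incubated 48 hr with compounds at 37 C.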
Large screens that a line does not name were inactive; ! = not confirmed by another sample. Rows were chosen to be rich in hits. Some 7.1% of all compounds tested hit in one or more screens of this group. The call rests on the fitted dose curve; in most records, active means well fitted curve in the direction sought with a large enough effect; inconclusive means small, poorly fitted or top-dose-only effect, or another doubt; inactive means no such curve, though single readings can be large; an effect the other way counts as inactive or inconclusive.

CC(C)C(NC(=O)CSc1ccc(Cl)cc1)C(C)C	MCF10A rereplic 25.9µM, ELG1 DNA repair inconclusive (no result: AT treatment)
O=C(CS(=O)(=O)c1ccccc1)NCc1ccc(Cl)cc1	none
COc1ccc(OC)c(S(=O)(=O)NCC(c2ccco2)S(=O)(=O)c2ccccc2)c1 (stereo unspecified)	none
CCCCNS(=O)(=O)c1ccc2nc(SCC(=O)Nc3sccc3C#N)[nH]c2c1	MCF10A rereplic inconclusive, ELG1 DNA repair 16µM
CC(C)(C)C(=O)NCCCc1nc2ccccc2n1CCCOc1ccc(Cl)cc1	MCF10A rereplic inconclusive, ELG1 DNA repair 23µM
COC(=O)c1cnn(-c2ccccc2)c1C(OC)OC	ELG1 DNA repair inconclusive
O=[N+]([O-])c1cc([N+](=O)[O-])c2cccnc2c1Oc1ccccc1O	MCF10A rereplic inconclusive
COc1ccc(OCc2n[nH]c(=S)n2-c2ccc(C)cc2)cc1	none
COC(=O)C1(C)NC(c2ccc(OC)cc2)C2C(=O)N(c3ccccc3)C(=O)C21 (stereo unspecified)	none
CCOCC(=O)NC1CCc2cc(OC(=O)COCC)c(OC)c(OC)c2-c2ccc(SC)c(=O)cc21 (stereo unspecified)	MCF10A rereplic inconclusive, SW480 rereplic 0.082µM (no result: ELG1 genotoxic, p53 reactivation, AT treatment, ELG1 DNA repair)
COCCN1CCC(CO)C1 (stereo unspecified)	none (no result: ELG1 genotoxic, p53 reactivation, AT treatment, ELG1 DNA repair)
C=C(CN(C)C)C(=O)c1cc(C)ccc1C	MCF10A rereplic 2.6µM, SW480 rereplic 5.8µM (no result: ELG1 genotoxic, p53 reactivation, AT treatment, ELG1 DNA repair)
Nc1ccc2nn(-c3ccccc3)nc2c1	ELG1 genotoxic inconclusive, MCF10A rereplic 18.4µM, ELG1 DNA repair inconclusive, SW480 rereplic 14.6µM
CC1CCCC(NC(=O)NC(=O)COC(=O)C2=NN(c3ccccc3)C(=O)CC2)C1C (stereo unspecified)	none
CCN(C(=O)COc1ccc(N(C)S(=O)(=O)c2ccc(NC(C)=O)cc2)cc1)C1CCCCC1	MCF10A rereplic inconclusive, ELG1 DNA repair 21µM
CCN(CC)c1nc(-c2ccc(Cl)cc2)cc(C(F)(F)F)c1C#N	MCF10A rereplic 1.16µM, SW480 rereplic inconclusive
O=C(COC(=O)c1ccc(F)cc1Cl)NC(=O)NC1CCCC1	none
COc1ccc(NC(=O)c2ccc(C)cc2)cc1	ELG1 genotoxic 2.06µM, ELG1 DNA repair inconclusive (no result: p53 reactivation)
COCC(=O)Nc1ccc2c(c1)OCC(=O)N2Cc1ccc(C)cc1	MCF10A rereplic 23µM (no result: p53 reactivation)
CCOC(=O)C1=C(C)Nc2sc(C(=O)c3ccc(OC)cc3)c(N)c2C1c1ccc(C(=O)OC)cc1 (stereo unspecified)	MCF10A rereplic 12µM, ELG1 DNA repair inconclusive, SW480 rereplic 13µM
O=c1c2ccccc2nc(/C=C/c2ccc([N+](=O)[O-])cc2)n1CCCO	ELG1 DNA repair 18µM
Cc1ccc(C(=O)Nc2cccc(C(=O)N/N=C/c3ccc(F)cc3)c2)cc1	ELG1 DNA repair inconclusive
CN(C(=O)COC(=O)CNC(=O)c1ccc2ccccc2c1)c1c(N)n(Cc2ccccc2)c(=O)[nH]c1=O	none
Cc1ccc(/C=N/N2CCN(c3ccccn3)CC2)cc1	ELG1 genotoxic inconclusive, ELG1 DNA repair inconclusive
O=C(Nc1ccc(Cl)cc1)Nc1nnc(-c2ccncc2)s1	MCF10A rereplic inconclusive, ELG1 DNA repair 3.7µM
CCc1cc2c(COC(=O)c3cccc(NS(C)(=O)=O)c3)cc(=O)oc2cc1O	MCF10A rereplic 9.2µM, ELG1 DNA repair inconclusive
Cc1ccc(C2=CC(C)(c3ccc(C)cc3)Nc3nc(C(F)(F)F)nn32)cc1 (stereo unspecified)	ELG1 DNA repair inconclusive
COc1ccc(OC)c(Nc2nnc(C)c(=O)[nH]2)c1	none
Cn1c(CCN2CCN(c3ccccn3)CC2)nc2cc(NS(=O)(=O)c3ccccc3)ccc21	p53 reactivation inconclusive, MCF10A rereplic 23.1µM, ELG1 DNA repair 9.2µM, SW480 rereplic inconclusive
Cc1sc2nc(C3CCCCC3)nc(SCC(=O)N3CC(=O)Nc4ccccc43)c2c1C	none
COc1cc(OC)c(C(=O)Nc2cc(Cl)ccc2-n2cncn2)cc1OC	ELG1 DNA repair inconclusive, SW480 rereplic 5.17µM
CN1CCC[C@@H](CC2c3ccccc3Sc3ccccc32)C1	SW480 rereplic inconclusive (no result: ELG1 genotoxic, p53 reactivation, AT treatment, ELG1 DNA repair)
CN(C)/C=C/C(=O)c1cnc(-c2cccc(Cl)c2)s1	ELG1 genotoxic inconclusive, MCF10A rereplic 0.65µM, ELG1 DNA repair inconclusive
COCCNC(=S)NCCc1ccc(Cl)cc1Cl	SW480 rereplic 16µM
O=C1C(=NO)C(c2ccccc2)Oc2ccccc21 (stereo unspecified)	MCF10A rereplic inconclusive (no result: ELG1 genotoxic, p53 reactivation, AT treatment, ELG1 DNA repair)
Cc1c(CCC(=O)NCCCn2ccnc2)c(=O)oc2c(C)c3oc4c(c3cc12)CCCC4	none
Cc1cccc(Nc2nc(-c3sc(C)nc3C)cs2)c1	ELG1 genotoxic inconclusive, ELG1 DNA repair inconclusive
COc1ccc(C(C)=O)c(Oc2ccc(S(=O)(=O)N3CCOCC3)cn2)c1	none
Cc1ccc(S(=O)(=O)c2c(N)n(CCCO)c3nc4ccccc4nc23)cc1	none (no result: AT treatment)
COc1cc(C(=O)NCCC(c2ccccc2)c2ccccc2)cc(OC)c1OC	ELG1 DNA repair inconclusive (no result: p53 reactivation)
CCn1c(SCC(N)=O)nc2cc(S(=O)(=O)N3CCOCC3)ccc21	none
O=[N+]([O-])c1cc(-c2nc(-c3ccncc3)no2)cc([N+](=O)[O-])c1	SW480 rereplic inconclusive
Cc1cc2nn(-c3cccc4ccccc34)nc2cc1N	ELG1 genotoxic 13µM, p53 reactivation inconclusive, MCF10A rereplic 21µM, ELG1 DNA repair inconclusive
COc1cc(N=c2ssnc2Cl)c(OC)cc1Cl	MCF10A rereplic 21µM!, ELG1 DNA repair inconclusive, SW480 rereplic inconclusive
S=C(NCCc1ccccc1)N1CCN(C23CC4CC(CC(C4)C2)C3)CC1	MCF10A rereplic 5.8µM, ELG1 DNA repair inconclusive, SW480 rereplic inconclusive
CCOC(=O)c1nn(-c2ccc(C)cc2)cc1C(=O)c1ccccc1	ELG1 genotoxic 2.59µM, ELG1 DNA repair inconclusive
COc1ccc(N2CCN(C(=O)COC(=O)COc3ccc(C#N)cc3)CC2)cc1	none
Cn1c(SCc2c(F)cccc2Cl)nnc1-c1cccs1	ELG1 genotoxic 13µM, p53 reactivation inconclusive, MCF10A rereplic 6.5µM, ELG1 DNA repair inconclusive, SW480 rereplic inconclusive
Cc1ccc(S(=O)(=O)N(C)C)cc1NC(=S)N1CCN(Cc2ccc3c(c2)OCO3)CC1	ELG1 DNA repair 8.2µM

Bioassay records: PubChem, National Center for Advancing Translational Sciences (NCATS)
